A short description of test [1]: APR_HepG2_CellLoss_72hr: Apredica 72-hour HepG2 Assay for Cell Loss (AID 2282915). Particulars: high-content imaging. The method, boiled down: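 HepG2 cells were exposed for 72 hr to compounds at 0.39–200 uM (ten concentrations, duplicate) in 0.5% v/v final DMSO. Nuclei were stained with Hoechst 33342 after 3.7% formaldehyde fixation, imaged at 20x, and counted; fits bidirectional versus DMSO.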

Test [2] is described as follows: APR_HepG2_P-H2AX_72hr: Apredica 72-hour HepG2 Assay for H2AX Phosphorylation (AID 2282916).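 Note: phospho-histone H2A.x immunostain intensity per cell marking DNA damage.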 Conditions: imaging, actives raise or lower the signal. The method, boiled down: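 Following 72 hr treatment with 0.39–200 uM compound, HepG2 cells were formaldehyde-fixed, permeabilized and stained for phospho-H2A.x; signal was measured by high-content imaging and fitted bidirectionally against DMSO controls.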

Test [3] in a line: APR_HepG2_MitoMembPot_72hr: Apredica 72-hour HepG2 Assay for Mitochondrial Membrane Potential (AID 2282917). Particulars: imaging, actives raise or lower the signal. The method, boiled down: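 HepG2 cells exposed 72 h to compounds at 0.39–200 uM (0.5% v/v DMSO, duplicates); MitoTracker Red CMXRos 250 nM loaded 30 min before 3.7% formaldehyde fixation, imaged by HCS fluorescence. Bidirectional fit versus DMSO.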

Test [4] is described as follows: APR_HepG2_MitoticArrest_72hr: Apredica 72-hour HepG2 Assay for Mitotic Arrest (AID 2282918). Particulars: high-content imaging, actives raise or lower the signal. The method, boiled down: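 Read-out is phospho-histone H3 immunofluorescence with Hoechst nuclear segmentation, imaged at 20x. Human HepG2 liver cells received ten concentrations (0.39–200 uM, final DMSO 0.5% v/v) for 72 hr before fixation. Gain or loss of signal was fitted relative to DMSO.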

Test [5] can be described thus: APR_HepG2_MicrotubuleCSK_72hr: Apredica 72-hour HepG2 Assay for Microtubule CSK Stabilty (AID 2282919). Particulars: HepG2 microtubule cytoskeleton, high-content imaging, actives raise or lower the signal. A digest of the protocol: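 HepG2 human liver cells were dosed for 72 h at ten concentrations from 0.39 to 200 uM in duplicate (0.5% v/v DMSO final). Fixed, permeabilized cells were immunostained for alpha-tubulin (Cy5) with a Hoechst counterstain and imaged at 20x.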

A short description of test [6]: APR_HepG2_P-H2AX_24hr: Apredica 24-hour HepG2 Assay for H2AX Phosphorylation (AID 2282920). Particulars: high-content imaging, actives raise or lower the signal. A digest of the protocol:
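HepG2, 24 hr, cpd 0.39–200 uM (10 conc, duplicate), DMSO 0.5% v/v final. Fix 3.7% formaldehyde, Triton X-100 permeabilize, anti-phospho-H2A.x 1:200 + Hoechst 2 ug/mL. Imaged, bidirectional fit vs DMSO.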

Test [7] in a line: APR_HepG2_StressKinase_72hr: Apredica 72-hour HepG2 Assay for Stress Kinase (AID 2282921). Conditions: HepG2 stress kinase (phospho-c-Jun) imaging, actives raise or lower the signal. A digest of the protocol: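 Fluorescence intensity of Cy3-tagged anti-phospho-c-Jun antibody, quantified per cell from Hoechst-defined nuclei across six images per well, served as the read-out following 72 h exposure (0.39–200 uM, 0.5% v/v DMSO).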

Test [8] can be described thus: APR_HepG2_StressKinase_24hr: Apredica 24-hour HepG2 Assay for Stress Kinase (AID 2282922). Particulars: HepG2 stress kinase (phospho-c-Jun) imaging, actives raise or lower the signal. The method, boiled down: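 HepG2 cells exposed 24 hr to compound at 0.39–200 uM (10 concentrations, duplicate), 0.5% v/v DMSO final. Fixed in 3.7% formaldehyde, permeabilized with Triton X-100, immunolabeled for phospho-c-Jun with Hoechst 33342; HCS fluorescence imaging, bidirectional fit versus DMSO.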

Test [9] can be described thus: APR_HepG2_p53Act_72hr: Apredica 72-hour HepG2 Assay for p53 Activation (AID 2282923).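 Note: average cellular p53 protein immunofluorescence intensity in HepG2 cells.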 Conditions: high-content imaging, actives raise or lower the signal. The method, boiled down: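 HepG2 monolayers receive test compounds in duplicate at ten concentrations (0.39 through 200 uM) for 72 hr. They are then formaldehyde-fixed, antibody-labelled for p53, Hoechst-stained and imaged, with activity fitted bidirectionally versus DMSO.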

The nature of test [10]: APR_HepG2_MitoMass_72hr: Apredica 72-hour HepG2 Assay for Mitochondrial Mass (AID 2282924).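 Note: MitoTracker Red CMXRos stain intensity per cell imaged as mitochondrial mass.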 Conditions: high-content imaging, actives raise or lower the signal. A digest of the protocol:
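HepG2 cells were exposed for 72 hr to compounds at 0.39–200 uM (ten concentrations, duplicate, 0.5% v/v DMSO final). Live cells were stained with 250 nM MitoTracker Red CMXRos for 30 min, then fixed in 3.7% formaldehyde and imaged by HCS fluorescence.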

Calls of active or inactive are those of the source. Rule for the calls: active = hit-call score of the fitted dose curve at least 0.9, where 1 is the maximum; inactive = score below 0.9.

As to `COc1cccc2c1C(=O)c1c(O)c3c(c(O)c1C2=O)C[C@@](O)(C(=O)CO)C[C@@H]3O[C@H]1C[C@H](N)[C@H](O)[C@H](C)O1`, the AC50 (commonly the concentration giving half of the maximal activity seen) in test [1] is 0.0653 µM (active); in [2] it was 1.48 µM (active); in [4] it was 1.37 µM (active); in test [5] it was 0.7 µM (active); in [6], 3.17 µM (active); in test [7], 17.6 µM (active). The AC50 in test [8] is 8.8 µM (active); in [9], 0.177 µM (active); in test [10], 36.6 µM (active). Further, the outcome in test [3] was inactive.
Regarding `CCCCCCCCCCO`, the compound was classed as inactive in test [1], in [2], in test [3], in test [4], in test [5] and in test [6]. The result in test [7], in test [8], in test [9] and in [10] was inactive.
As for `O=[N+]([O-])C(CO)(CO)CO`, the half-maximal activity concentration (AC50) in [1] was 107 µM (active); in test [2], 118 µM (active); in test [4], 105 µM (active); in test [7], 112 µM (active); in test [9] it was 119 µM (active). For the same compound, the call in [3], in test [5], in test [6], in [8] and in test [10] was inactive.
`OC[C@@H](O)[C@@H](O)[C@H](O)[C@H](O)CO`: the compound was called inactive in [1], in test [2], in test [3], in test [4], in test [5] and in [6]. The compound was classed as inactive in [7], in [8], in [9] and in [10].
With `CC1=C(/C=C/C(C)=C/C=C/C(C)=C/CO)C(C)(C)CCC1`, the AC50 in [1] was 96.6 µM (active); in [2], 19.4 µM (active); in [4], 92.8 µM (active); in test [6], 76.5 µM (active); in test [8], 72.1 µM (active); in [10], 112 µM (active). The call in test [3], in test [5], in test [7] and in test [9] was inactive.
For `CCCCCCCC=O`, the compound was called inactive in test [1], in test [2], in test [3], in [4], in test [5] and in [6]. Further, the outcome in [7], in [8], in [9] and in test [10] was inactive.
In the case of `C1CCC(SSC2CCCCC2)CC1`, the half-maximal activity concentration (AC50) was 97.4 µM (active) in [1], 113 µM (active) in test [6], 108 µM (active) in [7] and 148 µM (active) in test [9]. Also, the compound was classed as inactive in test [2], in test [3], in test [4], in [5], in test [8] and in test [10].
For the compound `CN1CCN(Cc2cc(-c3ccc4[nH]c(=O)oc4c3)co2)[C@@H](c2ccc(F)cc2)C1`, the concentration at half-maximal activity (AC50) in test [1] was 51.9 µM (active); in test [2], 41.5 µM (active); in [3] it was 66.8 µM (active); in [4], 27 µM (active); in test [5] it was 73.2 µM (active); in [6] it was 62 µM (active). In addition, the results for the concentration at half-maximal activity (AC50) in [7], in test [9] and in test [10] were 41.2 µM (active), 54.8 µM (active) and 64.6 µM (active), respectively. Moreover, the compound was classed as inactive in [8].
With `CC(=O)OC/C=C(\C)CCC=C(C)C`, the outcome in test [1], in test [2], in test [3], in [4], in test [5] and in test [6] was inactive. For the same compound, the call in [7], in test [8], in [9] and in test [10] was inactive.
For `C[C@]12C=CC(=O)C=C1CC[C@@H]1[C@@H]2C(=O)C[C@@]2(C)[C@H]1CC[C@]2(O)C(=O)CO`, the compound was called inactive in [1], in test [2], in test [3], in test [4], in test [5] and in test [6]. Besides, the compound was classed as inactive in [7], in test [8], in [9] and in [10].
`CCCCN(CCCC)CCCC`: the call in test [1], in test [2], in test [3], in [4], in [5] and in test [6] was inactive. The compound was classed as inactive in test [7], in [8], in test [9] and in test [10].
As for `COCCOC[C@H](CC1(C(=O)NC2CCC(C(=O)O)CC2)CCCC1)C(=O)Oc1ccc2c(c1)CCC2` (stereo not given in full), the compound was called inactive in test [1], in [2], in test [3], in test [4], in test [5] and in test [6]. Further, the result in [7], in test [8], in test [9] and in test [10] was inactive.
Regarding `NC(=O)Cn1c(=O)cc(CCN2CCN(c3nccc4sccc34)CC2)c2ccc(F)cc21`, the AC50 was 82 µM (active) in test [1], 101 µM (active) in test [2], 98.9 µM (active) in [4] and 101 µM (active) in test [9]. In addition, the result in [3], in [5], in test [6], in test [7], in [8] and in [10] was inactive.
With `Nc1nc(N)c2nc(CNc3ccc(C(=O)N[C@@H](CCC(=O)O)C(=O)O)cc3)cnc2n1`, the compound was called inactive in [1], in test [2], in test [3], in test [4], in test [5] and in test [6]. For the same compound, the outcome in test [7], in test [8], in test [9] and in test [10] was inactive.
`O=C(N[C@@H](Cc1ccccc1)[C@@H](O)C(=O)N1C[C@@H](O)[C@@H](O)C1)c1cc2cc(Cl)ccc2[nH]1`: the half-maximal activity concentration (AC50) is 104 µM (active) in [1]; 107 µM (active) in test [2]; 97.2 µM (active) in [3]; 108 µM (active) in test [4]; 104 µM (active) in [9]. Also, the compound was called inactive in [5], in [6], in test [7], in test [8] and in test [10].
In the case of `Cc1cccc([N+](=O)[O-])c1C`, the compound was called inactive in test [1], in [2], in test [3], in test [4], in test [5] and in test [6]. For the same compound, the outcome in test [7], in test [8], in [9] and in test [10] was inactive.
On to `CCCc1cc(=O)[nH]c(=S)[nH]1`, for which the compound was called inactive in test [1], in test [2], in test [3], in [4], in test [5] and in test [6]. Moreover, the result in [7], in [8], in test [9] and in test [10] was inactive.
Regarding `Cc1cc(=O)[nH]c(=S)[nH]1`, the call in test [1], in test [2], in test [3], in test [4], in test [5] and in test [6] was inactive. The outcome in test [7], in test [8], in test [9] and in [10] was inactive.
In the case of `Cc1ccccc1Cl`, the call in test [1], in test [2], in [3], in test [4], in test [5] and in test [6] was inactive. The outcome in test [7], in [8], in [9] and in test [10] was inactive.
For the compound `Cc1ccc(N(C)C)cc1`, the result in [1], in test [2], in test [3], in [4], in test [5] and in test [6] was inactive. Also, the result in test [7], in [8], in test [9] and in test [10] was inactive.
Regarding `C=CCOC(=O)c1ccccc1C(=O)OCC=C`, the compound was called inactive in test [1], in test [2], in test [3], in [4], in test [5] and in test [6]. Moreover, the result in [7], in [8], in test [9] and in test [10] was inactive.

Values taken from PubChem BioAssay (EPA / NIEHS).
